Laboratory results: PubChem BioAssay
A number with no mark means an inactive call. No rule for the calls is given here.

Biological target: Pantothenate synthetase (Mycobacterium tuberculosis (strain ATCC 25618 / H37Rv)) (UniProt P9WIL5)
Assay: Coupled enzyme confirmation of inhibitors against recombinant Mtb PanC (AID 375);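 also: 0% = full reaction with vehicle and 100% = no enzyme background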
Conditions: coupled enzyme assay; at 10 µM, stronger effect = higher value

Pantothenate synthetase (Mycobacterium tuberculosis (strain ATCC 25618 / H37Rv)), sequence (P9WIL5 whole entry, looked up): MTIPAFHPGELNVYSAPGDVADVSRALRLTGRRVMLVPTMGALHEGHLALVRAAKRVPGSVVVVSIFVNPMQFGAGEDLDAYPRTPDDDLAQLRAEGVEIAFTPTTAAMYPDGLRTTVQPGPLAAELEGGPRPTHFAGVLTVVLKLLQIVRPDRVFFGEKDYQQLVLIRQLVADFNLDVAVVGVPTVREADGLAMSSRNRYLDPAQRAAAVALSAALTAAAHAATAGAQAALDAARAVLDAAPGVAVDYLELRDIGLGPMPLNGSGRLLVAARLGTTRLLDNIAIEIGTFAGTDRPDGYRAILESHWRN

Row | Structure (SMILES) | inhibition [%]
1 | Cc1nn(C(=O)c2ccoc2C)c(N)c1-c1ccccc1 | 2
2 | Cc1ccc(NC(=O)c2ccco2)cc1NC(=O)CSc1nnc(-c2cccs2)n1C | 3
3 | CCOC(=O)CC(C#N)c1cn(C)c2ccccc12 (stereo not given) | 4
4 | CCOc1ccc(-n2c(C)nc3c(cnn3-c3ccc(Cl)cc3)c2=O)cc1 | 4
5 | CN(C)c1oc(-c2ccccc2F)nc1C#N | 1
6 | O=C(OCC(=O)c1ccc[nH]1)c1ccc(S(=O)(=O)N2CCCCC2)cc1 | 1
7 | O=C(NCCc1ccccc1)C1CCN(S(=O)(=O)N2CCC3(CC2)OCCO3)CC1 | 4
8 | O=S(=O)(NC1CCCCC1NS(=O)(=O)c1ccc(F)cc1)c1ccc(F)cc1 (stereo not given) | 0
9 | Cc1cc(=O)n2[nH]c(COc3ccccc3)nc2n1 | 6
10 | CC(C)CNC(=O)C1C2C=CC(C2)C1C(=O)O (stereo not given) | 7
11 | CCOc1ccc(CNC(=O)C2CCCN(S(C)(=O)=O)C2)cc1OC (stereo not given) | 0
12 | O=P(O)(CN1CCCCCC1)CN1CCCCCC1 | 0
13 | Cc1cc(O)c(NC(=O)c2ccc(Br)o2)cc1C | 11
14 | CCCC(=O)Nc1cc(C)c2c(=O)oc3ccccc3c2n1 | 2
15 | O=C(NCc1ccco1)C1CCN(S(=O)(=O)N2CCC3(CC2)OCCO3)CC1 | 0
16 | Cc1c(C2Nc3ccccc3NC3=C2C(=O)CC(C)(C)C3)cnn1C (stereo not given) | 2
17 | CCOc1ccc(N(CC(=O)NC2CCCCC2)S(=O)(=O)c2c(C)noc2C)cc1 | 0
18 | C/C(CC(O)(/C=N/O)c1ccccc1)=N\O (stereo not given) | 1
19 | CCOC(=O)c1cnc(-n2nc(C)cc2C)nc1Nc1cccc(C(C)=O)c1 | 0
20 | COc1ccc(-c2nnc(SCC#N)o2)cc1 | 0

Row | Structure (SMILES) | inhibition [%]
21 | CCCCc1c(O)nc(SCC(=O)Nc2ccc3c(c2)CCC3)[nH]c1=O | 2
22 | COC(=O)[C@H](C)NC(=O)Nc1cccc(C(F)(F)F)c1 | 0
23 | CC(C)NC(=O)CSCc1ccccc1Cl | 13
24 | Cc1ccc(C)c(NC(=O)c2ccc3c(c2)N(Cc2ccc(F)cc2)C(=O)CS3=O)c1 (stereo not given) | 0
25 | Cc1cc(NC(=O)CS(=O)(=O)c2cn(Cc3ccccc3Cl)c3ccccc23)no1 | 9
26 | CC(C)OC(=O)c1cccc(C(=O)O)n1 | 4
27 | CCCn1c2ccccc2c2nnc(SCC(=O)OCC)nc21 | 6
28 | Nc1ccc(-n2c(N)c(C(=O)NCc3ccc4c(c3)OCO4)c3nc4ccccc4nc32)cc1 | 14
29 | CCCn1c(SCC(=O)NC(=O)NCc2ccco2)n[nH]c1=O | 0
30 | COc1ccc(C2C(C(=O)c3sc(C)nc3C)=C(O)C(=O)N2CCN(C)C)cc1 (stereo not given) | 9
31 | COc1ccccc1N1CCN(C(=O)C2CCN(S(=O)(=O)c3ccc(F)cc3)CC2)CC1 | 0
32 | CN(CCCNC(=O)c1cn(C)c2ccc(S(=O)(=O)N(C)C)cc2c1=O)c1ccccc1 | 4
33 | c1ccc2c(SCc3cn4cccnc4n3)ncnc2c1 | 2
34 | CC1C(O)=C(c2nc3ccccc3[nH]2)C(=N)N1c1ccccc1 (stereo not given) | 9
35 | COCCN(CCOC)C(=O)c1sc2nc(-c3ccccc3)cn2c1C | 0
36 | CCCc1nc(NCc2ccncc2)c2nnn(Cc3ccccc3F)c2n1 | 0
37 | O=C(CCN1CCOCC1)Nc1ccc2c(c1)CCC2 | 4
38 | COc1ccc(CN(C2CCCC2)S(=O)(=O)c2ccc(-n3cnnn3)cc2)cc1OC | 0
39 | Cc1ccc(NC(=O)C2CCCN2C(=O)Oc2ccccc2)cc1 (stereo not given) | 1
40 | O=C(Nc1nonc1NC(=O)C1CCCCC1)C1CCCCC1 | 0
